Compound activity as filed in PubChem.
The list is not random: actives were taken first. Their share in the collection is about 2.4%.
AmpC inh det: inhibitors of E. coli AmpC beta-lactamase with detergent | purified AmpC, nitrocefin hydrolysis with detergent | Potency, µM (doses to about 28.7 µM), without a hit: at the highest dose activity change, negative = inhibition | actives 0.09% (n = 71,000) | P00811; active means well fitted curve in the direction sought with a large enough effect; inconclusive means small, poorly fitted or top-dose-only effect; further: on the % scale 0 is the no-effect control and ±100 the full control effect
Target sequence (P00811 whole entry, looked up): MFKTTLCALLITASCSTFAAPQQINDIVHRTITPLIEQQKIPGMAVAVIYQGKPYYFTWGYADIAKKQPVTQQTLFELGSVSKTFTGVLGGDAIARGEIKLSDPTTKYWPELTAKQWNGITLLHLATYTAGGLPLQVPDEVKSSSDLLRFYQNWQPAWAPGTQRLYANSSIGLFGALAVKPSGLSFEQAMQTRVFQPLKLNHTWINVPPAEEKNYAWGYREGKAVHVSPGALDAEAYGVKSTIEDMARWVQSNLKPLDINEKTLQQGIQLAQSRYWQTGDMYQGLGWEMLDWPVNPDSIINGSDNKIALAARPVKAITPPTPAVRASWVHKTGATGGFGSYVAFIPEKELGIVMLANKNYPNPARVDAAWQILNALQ
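E. coli AmpC (5.3 nM) in 20 mM phosphate pH 7.0 with 0.01% Triton X-100, preincubated 15 min RT with compound; nitrocefin (2 uL of 800 uM stock) hydrolysis followed by 480 nm absorbance every 20 s over 4 min.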
AmpC inh no det: blocks E. coli AmpC beta-lactamase in absence of detergent | P00811 | AmpC nitrocefin hydrolysis, absorbance 480 nm, no detergent | Potency, µM (top dose mostly 28.7 µM), inactives show at the highest dose activity change, negative = inhibition | actives 1.8% (n = 71,000); further: % of control where 0% means no effect
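Enzyme, pH 7.0 phosphate. Compound titrations were pre-incubated with AmpC for 15 min at room temperature before nitrocefin (stock 800 uM) addition; product formation was recorded at 480 nm every 20 s for 4 min.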
SmPrx2 inh: Schistosoma mansoni Prx2 inhibition; Potency, µM; S. mansoni Prx2 activity coupled to TGR/GSH (TGR is thioredoxin glutathione reductase), NADPH fluorescence loss, qHTS; AID 448; actives 0.07% (n = 65,000)
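Prx2 activity was followed as the loss of NADPH fluorescence (ex 365/em 450 nm), read every 30 sec for 8 min after H2O2 start. The enzyme mix (50 nM Prx2, 25 nM TGR, GSH, NADPH; pH 7.4 phosphate buffer) was incubated with compound for 15 min at room temperature first.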
Anthrax LT inh: inhibitors of anthrax lethal toxin internalization | Cells, anthrax lethal toxin internalization, FRET ratio (460/530) | Potency, µM (titrated, usually from 40 µM), for inactives: top-dose activity change, negative = inhibition, hits mostly inhibitors | actives 0.67% (n = 70,000); further: on the % scale 0 is the no-effect control and ±100 the full control effect; nearly all actives have a fitted effect of over 50% in size
An asterisk follows results filed as active; ? = inconclusive; nt = no result shown; [ ] = another dose, or the depositor's remark. Unless noted, the call rests on the fitted dose curve. Potency means the concentration at half of the fitted maximal effect.

SMILES | AmpC inh det | AmpC inh no det | SmPrx2 inh | Anthrax LT inh
C=CCSc1nc2ccccc2c(=O)n1Cc1ccco1 | 0.6%[5.75 µM] | -2.1%[5.75 µM] | >57 | ?
CS(=O)(=O)N1CCC(C(=O)N2CCC(Cc3ccccc3)CC2)CC1 | ? | 12.6µM* | >57 | 3.5%
COc1ccc(-c2cc(-c3cc(F)ccc3O)[nH]n2)cc1OC | 4.1% | 78.5% | >57 | 10µM*
COc1ccc(CCNc2oc(COc3ccccc3Cl)nc2C#N)cc1OC | 13.1% | 50.9% | >57 | 15.8µM*
Cc1ccc(-c2cc(C(=O)Nc3cc(C)on3)c3ccccc3n2)c(C)c1 | 11.3% | 3.98µM*[single pt active] | >57 | ?
CCOC(=O)Cn1c(=O)oc2cc(S(=O)(=O)NCCCc3ccccc3)ccc21 | 12.8% | 0.316µM*[single pt active] | >57 | ?
Cc1cccc(N2CSC3=C(C#N)C(c4ccc(C)o4)CC(=O)N3C2)c1 (centres undefined) | -10.7% | 15.8µM* | >57 | nt
CC1CCN(S(=O)(=O)c2ccc(NC(=O)Cn3nnc(-c4ccccc4)n3)cc2)CC1 | -6.1% | -12.8% | >57 | ?
Cc1cc(-n2c(SCC(=O)NCc3cccs3)nc3n[nH]c(C)c3c2=N)ccc1Cl | -2.9% | 41.9% | >57 | 10µM*
NNC(=O)c1ccc(OCc2nc3ccccc3[nH]2)cc1 | -2.9%[5.75 µM] | 8.0%[5.75 µM] | >57 | ?
CCOc1ccc(-c2n[nH]c(C)c2Oc2ccccc2OC)c(O)c1 | -3.8% | -6.6% | >57 | -30.6%
Cc1cccc(CNc2nc(-c3ccc(C(=O)N(C)C)cc3)nc3ccccc23)c1 | 0.4% | 117.0% | >57 | -23.4%
O=C1CCc2cc(S(=O)(=O)N3CCN(C(=O)c4ccco4)CC3)ccc2N1 | -0.2% | -8.4% | >57 | 12.4%
COc1ccc(S(=O)(=O)Cc2ccc(C(=O)NCc3ccco3)o2)cc1 | 8.3% | 3.98µM*[single pt active] | >57 | -9.1%
C[C@H]1[C@H](O)[C@@H](C)C=CC=CC=CC=CC=CC=CC=C[C@H](O[C@@H]2O[C@@H](C)[C@H](O)[C@@H](N)[C@@H]2O)C[C@@H]2O[C@](O)(C[C@@H](O)C[C@@H](O)[C@@H](O)CC[C@@H](O)C[C@@H](O)CC(=O)O[C@H]1C)C[C@H](O)[C@H]2C(=O)O | -5.2%[5.75 µM] | 102.6%[5.75 µM] | >57 | ?
C=CCCC | 10.9% | 3.8% | nt | 2.1%
CC1(C)Cc2c(sc3nc(SCC(=O)N4CCOCC4)nc(N)c23)CO1 | -3.3% | 25.1% | >57 | 7.94µM*
CCOc1ccccc1-n1nnnc1SCC(=O)Nc1cc(C)on1 | -7.6% | -12.8% | >57 | -1.8%
CC1(C)S[C@@H]2[C@H](NC(=O)[C@@H](N)c3ccc(O)cc3)C(=O)N2[C@H]1C(=O)O | 0.316µM* | 1.26µM* | >57 | 1.9%[3.58 µM]
N#Cc1cccc(NC(=O)N2CC[C@@]3(CCCN(C(=O)c4ccncc4)C3)C2)c1 | -1.3% | 11.6% | >57 | -4.8%
CN1CCN(c2ncc3nc(-c4cc(F)cc(F)c4)c(=O)n(CCC#N)c3n2)CC1 | -1.5% | 60.1% | >57 | ?
Cc1onc(-c2ccccc2Cl)c1C(=O)N[C@H]1C(=O)N2[C@H]1SC(C)(C)[C@H]2C(=O)O | 0.002µM* | 0.00158µM* | >57 | 2.0%[3.58 µM]
COc1cccc(C2CC(c3c(Cl)cccc3Cl)n3nc(N)nc3N2)c1 (centres undefined) | 13.0% | 3.98µM*[single pt active] | >57 | 3.5%
O=C(CSc1nnc(Cc2cc(=O)[nH]c(=O)[nH]2)n1-c1ccc(F)cc1)NC1CCCC1 | 3.1% | 3.98µM*[single pt active] | >57 | -2.1%
Cc1cc(C)c2c(=O)n(CC(=O)N3CCC(N4CCCCC4)CC3)sc2n1 | 8.3% | 18.9% | >57 | 3.16µM*
SMILES | AmpC inh det | AmpC inh no det | SmPrx2 inh | Anthrax LT inh
CC(CCN)(CCN)[N+](=O)[O-] | -2.8%[5.75 µM] | 6.1%[5.75 µM] | >57 | -9.1%[8 µM]
Cc1cc(NC(=O)CCS(=O)(=O)c2nc(-c3ccccc3)cc(C(F)(F)F)n2)no1 | -3.0% | -10.9% | >57 | 7.94µM*
Cn1c(C(=O)NC2CC2)cc2c(=O)n(C)c3ccccc3c21 | 8.8% | 3.98µM*[single pt active] | >57 | 3.3%
O=C(NCCc1ccccc1)C1CCCN(S(=O)(=O)c2cccs2)C1 (centres undefined) | 12.3% | 3.98µM*[single pt active] | >57 | -4.6%
Cc1ccc(NC(=O)C2CCCN(S(=O)(=O)c3ccc4c(c3)oc(=O)n4C)C2)nc1 (centres undefined) | 13.9% | 3.98µM*[single pt active] | >57 | 2.9%
COC(=O)c1ccc(CSc2nc3scc(-c4cccs4)c3c(=O)[nH]2)o1 | -5.1% | 12.6µM* | >57 | -2.1%
C=CC[C@@H](C(=O)O)c1ccccc1 | -5.9%[5.75 µM] | -3.8%[5.75 µM] | >57 | -2.5%[8 µM]
C[C@@H]1C(=O)O[C@@H]2C[C@@]34[C@H]5C[C@@H](C(C)(C)C)[C@@]36[C@@H](OC(=O)[C@@H]6O)O[C@]4(C(=O)O5)[C@@]12O | 3.9% | -1.4% | >57 | ?
COC(=O)CNC(=O)[C@@]1(C)C=C[C@@H](Cc2ccccc2)N1C(=O)OC | 19.0% | 54.2% | nt | -3.0%
COc1ccc(-c2nc3cnc(N4CCOCC4)nc3n(-c3ccc(OC)cc3)c2=O)cc1 | 16.3% | 62.2% | >57 | ?
Cn1cccc1C(=O)N1CCC2(CCN(C(=O)Nc3ccccc3)CC2)CC1 | -3.9% | 49.1% | >57 | ?
CCOC(=O)N1CCN(C(=O)c2cccc(NC3=NC4CS(=O)(=O)CC4S3)c2)CC1 (centres undefined) | -3.3% | -3.0% | >57 | 0.0%
